The text below walks through data of publication PMC4081100, “A DNA-binding-site landscape and regulatory network analysis for NAC transcription factors in Arabidopsis thaliana”.

Holding throughout (assay): universal protein binding microarray (PBM); transcription factors of Arabidopsis thaliana; high values mean tight binding
What all share (details): protein: recombinant; tags: GST; chain copies: 2; dsDNA, one strand shown

One experiment has as its target T1, GST-ANAC092(1-176) (Arabidopsis thaliana, UniProt Q9FKA0 1-176).
T1 sequence: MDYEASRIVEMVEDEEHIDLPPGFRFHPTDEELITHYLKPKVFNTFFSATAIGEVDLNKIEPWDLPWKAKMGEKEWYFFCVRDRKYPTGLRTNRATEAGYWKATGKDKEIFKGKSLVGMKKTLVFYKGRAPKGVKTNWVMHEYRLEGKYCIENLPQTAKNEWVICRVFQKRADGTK
Summed up: (§1)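 For zinc-finger proteins, zinc acetate was added while GST-tagged NAC-domain, full-length or DNA-binding-domain proteins were induced in cells. Purification used glutathione–Sepharose 4B, and quantification used A280 or anti-GST western blot. Custom all-10-mer Agilent 4 × 180K arrays, made double-stranded by primer extension, each received a protein at 200 to 500 nM final in duplicate. Scoring covered gapped and ungapped 8-mers, with binding given as the normalised enrichment score (E-score).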

The next experiment concerns the target GST-NTL6(1-168) (Arabidopsis thaliana, UniProt Q9SCK6 1-168). In a few lines: as §1
The next experiment concerns the target T2, GST-ANAC019 NAC domain (Arabidopsis thaliana, UniProt Q9C932 14-162).
T2 sequence: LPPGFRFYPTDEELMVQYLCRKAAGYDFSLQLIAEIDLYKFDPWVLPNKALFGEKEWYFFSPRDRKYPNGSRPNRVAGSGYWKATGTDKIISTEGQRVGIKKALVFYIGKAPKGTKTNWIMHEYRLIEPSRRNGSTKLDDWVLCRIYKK
In a few lines: as §1

The next experiment concerns the target T3, GST-ANAC055(1-171) (Arabidopsis thaliana, UniProt Q9LDY8 1-171).
T3 sequence: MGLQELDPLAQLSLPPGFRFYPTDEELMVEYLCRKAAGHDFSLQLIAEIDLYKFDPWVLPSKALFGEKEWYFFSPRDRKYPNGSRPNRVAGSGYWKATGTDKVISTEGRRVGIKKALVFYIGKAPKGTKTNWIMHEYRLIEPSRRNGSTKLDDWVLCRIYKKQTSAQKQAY
Summed up:
as §1

The next experiment concerns the target T4, GST-ATAF1 NAC domain (Arabidopsis thaliana, UniProt Q39013 7-158).
T4 sequence: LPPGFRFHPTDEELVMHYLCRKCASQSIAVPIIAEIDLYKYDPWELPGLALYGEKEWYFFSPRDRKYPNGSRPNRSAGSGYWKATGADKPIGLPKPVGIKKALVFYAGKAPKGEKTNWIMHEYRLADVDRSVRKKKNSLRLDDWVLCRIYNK
In a few lines: as §1

The target of experiment [1] is T5, GST-ANAC092(1-285) full length (Arabidopsis thaliana, UniProt Q9FKA0 1-285).
T5 sequence: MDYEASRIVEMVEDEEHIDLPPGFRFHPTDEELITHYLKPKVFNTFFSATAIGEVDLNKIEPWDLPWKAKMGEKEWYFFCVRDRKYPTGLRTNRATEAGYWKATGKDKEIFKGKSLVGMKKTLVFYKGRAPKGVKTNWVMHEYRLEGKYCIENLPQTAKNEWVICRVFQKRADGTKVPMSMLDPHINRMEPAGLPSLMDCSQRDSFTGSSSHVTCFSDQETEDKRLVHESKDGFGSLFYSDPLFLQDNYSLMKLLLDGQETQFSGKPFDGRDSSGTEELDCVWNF
Summed up: as §1

In a further experiment the target is T6, GST-NAP(1-166) (Arabidopsis thaliana, UniProt O49255 1-166).
T6 sequence: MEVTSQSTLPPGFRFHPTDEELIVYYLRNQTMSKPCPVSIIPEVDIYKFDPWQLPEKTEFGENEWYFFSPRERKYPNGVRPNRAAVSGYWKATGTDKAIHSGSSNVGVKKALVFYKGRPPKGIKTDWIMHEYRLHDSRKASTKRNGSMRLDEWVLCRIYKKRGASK
Summed up: as §1

In a further experiment the target is T7, GST-NST2(1-184) (Arabidopsis thaliana, UniProt Q9M274 1-184).
T7 sequence: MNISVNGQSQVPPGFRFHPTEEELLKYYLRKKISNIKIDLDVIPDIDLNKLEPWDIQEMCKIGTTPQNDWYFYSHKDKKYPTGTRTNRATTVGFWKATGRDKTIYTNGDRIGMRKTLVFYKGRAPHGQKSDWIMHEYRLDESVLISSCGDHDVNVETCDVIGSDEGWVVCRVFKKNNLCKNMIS
Summed up: as §1

The target of the next experiment is T8, GST-NTL8 NAC domain (Arabidopsis thaliana, UniProt Q9XIN7 14-156).
T8 sequence: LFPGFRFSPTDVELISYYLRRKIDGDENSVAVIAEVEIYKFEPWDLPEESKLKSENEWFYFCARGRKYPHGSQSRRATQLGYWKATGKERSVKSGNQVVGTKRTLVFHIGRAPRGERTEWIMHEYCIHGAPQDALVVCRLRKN
In a few lines:
as §1

The target in a further experiment is T9, GST-SND1(1-203) (Arabidopsis thaliana, UniProt Q9LPI7 1-203).
T9 sequence: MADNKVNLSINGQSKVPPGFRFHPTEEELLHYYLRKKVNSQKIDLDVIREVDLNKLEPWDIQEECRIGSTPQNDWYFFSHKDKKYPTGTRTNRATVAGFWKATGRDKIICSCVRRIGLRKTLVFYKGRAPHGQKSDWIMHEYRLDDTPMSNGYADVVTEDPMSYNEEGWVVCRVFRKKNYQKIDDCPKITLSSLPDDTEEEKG
In a few lines:
as §1

For another experiment, the target named is T10, GST-VND3 NAC domain (Arabidopsis thaliana, UniProt Q9FH59 12-162).
T10 sequence: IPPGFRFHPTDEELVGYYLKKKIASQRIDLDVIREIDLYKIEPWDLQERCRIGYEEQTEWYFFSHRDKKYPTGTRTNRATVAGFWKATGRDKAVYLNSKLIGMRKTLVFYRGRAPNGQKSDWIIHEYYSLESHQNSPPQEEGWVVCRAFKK
In a few lines:
as §1

Another experiment concerns the target T11, GST-VND7 NAC domain (Arabidopsis thaliana, UniProt Q9C8W9 9-158).
T11 sequence: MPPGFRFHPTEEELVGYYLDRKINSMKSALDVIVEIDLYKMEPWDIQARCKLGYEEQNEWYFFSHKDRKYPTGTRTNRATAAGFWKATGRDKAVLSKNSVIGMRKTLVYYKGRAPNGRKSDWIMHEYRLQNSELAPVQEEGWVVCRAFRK
In a few lines: as §1

Sequence of GST-NTL6(1-168) (Q9SCK6 1-168): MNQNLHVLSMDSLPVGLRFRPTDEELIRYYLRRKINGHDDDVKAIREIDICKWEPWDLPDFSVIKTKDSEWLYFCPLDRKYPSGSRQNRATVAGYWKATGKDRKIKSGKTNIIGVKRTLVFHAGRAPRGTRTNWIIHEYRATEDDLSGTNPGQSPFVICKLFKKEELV

As to CAAGTTAC, the binding signal in the experiment with GST-ANAC092(1-176) came out at 0.371 E-score; in the experiment with GST-NTL6(1-168) it was 0.256 E-score; in the experiment with GST-ANAC019 NAC domain, 0.163 E-score; with GST-ANAC055(1-171) it was 0.178 E-score; with GST-ATAF1 NAC domain, 0.134 E-score; in [1] it was 0.411 E-score. For the same sequence, the binding signal with GST-NAP(1-166) was 0.144 E-score; with GST-NST2(1-184), 0.238 E-score; in the experiment with GST-NTL8 NAC domain it was 0.167 E-score; in the experiment with GST-SND1(1-203), 0.323 E-score; with GST-VND3 NAC domain it was 0.254 E-score; with GST-VND7 NAC domain, 0.184 E-score.
In the case of AAGGGTAA, the binding signal with GST-ANAC092(1-176) was found to be 0.117 E-score; with GST-NTL6(1-168) it was 0.194 E-score; with GST-ANAC019 NAC domain, 0.127 E-score; in the experiment with GST-ANAC055(1-171), 0.0999 E-score; with GST-ATAF1 NAC domain, 0.0524 E-score; in [1], 0.134 E-score. Moreover, the binding signal with GST-NAP(1-166) came out at 0.117 E-score; in the experiment with GST-NST2(1-184), 0.126 E-score; with GST-NTL8 NAC domain, 0.444 E-score; in the experiment with GST-SND1(1-203) it was 0.117 E-score; with GST-VND3 NAC domain it was 0.223 E-score; with GST-VND7 NAC domain it was 0.0677 E-score.
Take ACGTAACT: the binding signal in the experiment with GST-ANAC092(1-176) stood at 0.443 E-score; in the experiment with GST-NTL6(1-168), 0.174 E-score; with GST-ANAC019 NAC domain it was 0.48 E-score; with GST-ANAC055(1-171) it was 0.451 E-score; in the experiment with GST-ATAF1 NAC domain, 0.444 E-score; in experiment [1], 0.424 E-score. Further, the binding signal with GST-NAP(1-166) worked out at 0.474 E-score; in the experiment with GST-NST2(1-184) it was 0.251 E-score; in the experiment with GST-NTL8 NAC domain it was 0.247 E-score; with GST-SND1(1-203), 0.325 E-score; with GST-VND3 NAC domain it was 0.466 E-score; in the experiment with GST-VND7 NAC domain, 0.474 E-score.
For CACGTAAG, the binding signal came out at 0.449 E-score in the experiment with GST-ANAC092(1-176); 0.068 E-score with GST-NTL6(1-168); 0.463 E-score with GST-ANAC019 NAC domain; 0.441 E-score with GST-ANAC055(1-171); 0.349 E-score with GST-ATAF1 NAC domain; 0.446 E-score in [1]. Also, the binding signal with GST-NAP(1-166) is 0.419 E-score; with GST-NST2(1-184) it was 0.201 E-score; in the experiment with GST-NTL8 NAC domain, 0.17 E-score; with GST-SND1(1-203), 0.0778 E-score; with GST-VND3 NAC domain it was 0.447 E-score; with GST-VND7 NAC domain, 0.447 E-score.
As for TAAGCAAA, the binding signal is 0.201 E-score in the experiment with GST-ANAC092(1-176); 0.431 E-score with GST-NTL6(1-168); 0.113 E-score with GST-ANAC019 NAC domain; 0.208 E-score in the experiment with GST-ANAC055(1-171); 0.202 E-score in the experiment with GST-ATAF1 NAC domain; 0.308 E-score in [1]. Moreover, the binding signal with GST-NAP(1-166) turned out to be 0.103 E-score; with GST-NST2(1-184) it was 0.291 E-score; with GST-NTL8 NAC domain, 0.241 E-score; in the experiment with GST-SND1(1-203) it was 0.409 E-score; with GST-VND3 NAC domain it was 0.248 E-score; with GST-VND7 NAC domain, 0.252 E-score.
Consider GTACGAAA, for which the binding signal worked out at 0.38 E-score in the experiment with GST-ANAC092(1-176); 0.184 E-score with GST-NTL6(1-168); 0.267 E-score with GST-ANAC019 NAC domain; 0.274 E-score with GST-ANAC055(1-171); 0.24 E-score with GST-ATAF1 NAC domain; 0.413 E-score in experiment [1]. Further, the binding signal was found to be 0.247 E-score with GST-NAP(1-166); 0.285 E-score in the experiment with GST-NST2(1-184); 0.116 E-score in the experiment with GST-NTL8 NAC domain; 0.277 E-score with GST-SND1(1-203); 0.294 E-score with GST-VND3 NAC domain; 0.196 E-score with GST-VND7 NAC domain.
Consider GCAAGTAA, for which the binding signal was 0.339 E-score with GST-ANAC092(1-176); 0.409 E-score with GST-NTL6(1-168); 0.211 E-score with GST-ANAC019 NAC domain; 0.198 E-score with GST-ANAC055(1-171); 0.151 E-score with GST-ATAF1 NAC domain; 0.415 E-score in experiment [1]. In addition, the binding signal stood at 0.056 E-score in the experiment with GST-NAP(1-166); 0.223 E-score with GST-NST2(1-184); 0.264 E-score in the experiment with GST-NTL8 NAC domain; 0.352 E-score with GST-SND1(1-203); 0.231 E-score with GST-VND3 NAC domain; 0.232 E-score with GST-VND7 NAC domain.
